Assay results from PubChem BioAssay AID493231 (Broad Institute, 2011).
Results with a measured potency or affinity are listed apart. Active and inactive are the calls of the source. How the calls were made is not given here.

target: Acyl-homoserine lactone acylase PvdQ (Pseudomonas aeruginosa (strain ATCC 15692 / DSM 22644 / CIP 104116 / JCM 14847 / LMG 12228 / 1C / PRS 101 / PAO1)) (UniProt Q9I194); assay: PvdQ acylase enzyme activity blockers – biochemical, fluorescence, plate reader and imaging, cherry-picks, dose response (AID 493231); conditions: purified PvdQ acylase, fluorogenic substrate; series mostly up to 10 µM; activity change, negative = inhibition: at the top concentration;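 further: 0% = neutral control wells and -100% = reference inhibitor wells; more negative values mean stronger inhibition of the acylase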
Sequence (Q9I194 whole entry, looked up): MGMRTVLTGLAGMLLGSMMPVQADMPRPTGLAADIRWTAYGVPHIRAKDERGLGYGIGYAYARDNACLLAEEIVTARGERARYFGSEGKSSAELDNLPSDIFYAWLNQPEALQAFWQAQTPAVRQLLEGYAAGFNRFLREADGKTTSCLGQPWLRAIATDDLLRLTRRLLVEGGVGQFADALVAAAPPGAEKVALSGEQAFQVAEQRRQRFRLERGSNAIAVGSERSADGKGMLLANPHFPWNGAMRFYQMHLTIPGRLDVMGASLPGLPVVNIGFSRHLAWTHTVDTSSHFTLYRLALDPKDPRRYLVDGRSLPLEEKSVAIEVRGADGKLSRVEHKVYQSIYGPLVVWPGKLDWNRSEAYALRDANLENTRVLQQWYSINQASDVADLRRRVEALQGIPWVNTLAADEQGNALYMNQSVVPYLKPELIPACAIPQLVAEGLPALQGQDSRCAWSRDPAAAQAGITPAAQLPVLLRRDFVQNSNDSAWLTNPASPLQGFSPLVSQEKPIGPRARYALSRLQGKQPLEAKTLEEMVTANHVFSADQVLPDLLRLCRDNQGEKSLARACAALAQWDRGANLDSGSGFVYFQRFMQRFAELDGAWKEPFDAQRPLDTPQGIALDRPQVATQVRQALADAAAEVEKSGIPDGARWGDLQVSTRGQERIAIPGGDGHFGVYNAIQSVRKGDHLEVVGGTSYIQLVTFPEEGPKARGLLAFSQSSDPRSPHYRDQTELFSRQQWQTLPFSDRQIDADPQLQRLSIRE

SMILES | activity change, negative = inhibition
Cc1ccc(Nc2nc(-c3sc(C)nc3C)cs2)cc1 | 17.1 unspecified (inactive)
O=C1CC(c2ccccc2)Cc2nc(NC3CC3)ncc21 (stereo not given) | 8.35 unspecified (inactive)
CCCSC1=C(C#N)C(c2ccc(OC)cc2)C2=C(CC(C)(C)CC2=O)N1 (stereo not given) | -5.15 unspecified (inactive)
CN(C)CCN(C(=O)C1=COCCO1)c1nc2ccc(Cl)cc2s1 | 11.4 unspecified (inactive)
COc1ccc(-c2nn(-c3ccccc3)cc2/C=C2/SC(=S)N(CCC(=O)O)C2=O)cc1 | -8.74 unspecified (inactive)
COC(=O)c1sccc1N/N=C/c1ccc(OC)c(OC)c1OC | 10 unspecified (inactive)
Cc1nc2ccc(S(=O)(=O)Nc3ccc(-c4nc5cccnc5s4)cc3)cc2s1 | 22.2 unspecified (inactive)
O=C1CCCN=C(Nc2ccc(F)c(Cl)c2)S1 | 4.46 unspecified (inactive)
Clc1ccc2nc3c4ccccc4cnn3c2c1 | -7.83 unspecified (inactive)
CSC(=S)N/N=C/c1ccccc1 | 8.93 unspecified (inactive)
CCN1CCCC1CN(Cc1cc2ccc(C)cc2[nH]c1=O)C(=S)Nc1cccc(OC)c1 (stereo not given) | 13.5 unspecified (inactive)
S=C(NCc1ccc2c(c1)OCO2)Nc1ccc2nsnc2c1 | 10.7 unspecified (inactive)
CCSc1ccc(-c2cccc([N+](=O)[O-])c2)nn1 | -7.89 unspecified (inactive)
Cc1ccc2[nH]c(=O)c(CC=C(Cl)Cl)c(C)c2c1 | 2.84 unspecified (inactive)
CCOc1ccc(NC(=O)NCc2cccn2C)cc1 | -6.12 unspecified (inactive)
CCOC(=O)C1CCCN(C(=O)c2cc(S(=O)(=O)N(C)C)ccc2N2CCCC2)C1 (stereo not given) | -100 unspecified (inactive)
COc1ccccc1OCCC(=O)OCC(=O)c1c(N)n(C)c(=O)n(C)c1=O | 6.02 unspecified (inactive)
Cc1ccc(SCC(=O)Nc2ccc(F)cc2[N+](=O)[O-])cc1C | 12.6 unspecified (inactive)

SMILES | activity change, negative = inhibition
O=C(N/N=C/c1cccnc1)C1CC1(c1ccccc1)c1ccccc1 (stereo not given) | 13.5 unspecified (inactive)
COc1ccc(CCNC(=O)c2cccc(S(=O)(=O)N3CCc4ccccc4C3)c2)cc1 | 1.84 unspecified (inactive)
COC(=O)C1CCN(C2CC(=O)N(c3cc(C)cc(C)c3)C2=O)CC1 (stereo not given) | -1.56 unspecified (inactive)
CSCCC(NC(=O)c1ccc([N+](=O)[O-])cc1Cl)C(=O)OCC(=O)N(C)C (stereo not given) | -102 unspecified (inactive)
Cc1cc(C)cc(NC(=O)C(OC(=O)c2cccs2)c2ccccc2)c1 (stereo not given) | -99.4 unspecified (inactive)
CCC(=O)N1N=C(c2ccc(C)o2)CC1c1ccc(N(C)C)cc1 (stereo not given) | 4.82 unspecified (inactive)
CC(C)CCN(CCC(C)C)C(CO)(CO)CO | 2.29 unspecified (inactive)
COC(=O)c1cc(S(=O)(=O)Nc2cccc(S(N)(=O)=O)c2)oc1C | 7.02 unspecified (inactive)
Cn1nnnc1SCC(=O)NCCCc1ccccc1 | 13.1 unspecified (inactive)
O=C(NCCCn1ccnc1)c1nn2c(C(F)(F)F)cc(-c3ccccc3)nc2c1Cl | 4.84 unspecified (inactive)
Cc1ccc2[nH]c(=O)c3cc(C(=O)NC(C)C)sc3c2c1 | -10 unspecified (inactive)
CCCCNc1c(C(=O)OCC)c(=O)[nH]c2ccccc12 | 3.06 unspecified (inactive)
CC[N+](CC)(CC)C/C=C/CN1CCCCC1 | 11.5 unspecified (inactive)
COc1ccc(CN2CCCC(C(=O)c3cccc(OC(C)C)c3)C2)cc1Cn1cccn1 (stereo not given) | 5.43 unspecified (inactive)
COCCNC(=O)c1cc2nc(-c3ccccc3)cc(C)n2n1 | 3.65 unspecified (inactive)
COc1cc(NC(=S)NC2CC(C)(C)NC(C)(C)C2)cc(OC)c1 | -1.35 unspecified (inactive)
CS(=O)(=O)c1ccc(Cl)c(NC(=O)COC(=O)c2ccc(F)cc2Cl)c1 | 7.09 unspecified (inactive)
